KCNQ2 pot: potentiators of rat KCNQ2 potassium channel | AID 2239 | O88943 | B-score at 10 µM | 0.54% of 310,000 active | CHO-K1 KCNQ2, FluxOR thallium flux fluorescence; stronger effect = higher value;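 active = fluorescence ratio B-score at least 3 SD of library B-scores, with initial fluorescence B-score within 3 of them, cut at about 5.3 in these data; same plate scores as AID 2156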;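 note: B-score of peak minus minimum over baseline fluorescence ratio after K+ and Tl+ stimulus; positive B-score means potentiation of KCNQ2 with more thallium influx and brighter signal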
Target sequence (O88943 whole entry, looked up): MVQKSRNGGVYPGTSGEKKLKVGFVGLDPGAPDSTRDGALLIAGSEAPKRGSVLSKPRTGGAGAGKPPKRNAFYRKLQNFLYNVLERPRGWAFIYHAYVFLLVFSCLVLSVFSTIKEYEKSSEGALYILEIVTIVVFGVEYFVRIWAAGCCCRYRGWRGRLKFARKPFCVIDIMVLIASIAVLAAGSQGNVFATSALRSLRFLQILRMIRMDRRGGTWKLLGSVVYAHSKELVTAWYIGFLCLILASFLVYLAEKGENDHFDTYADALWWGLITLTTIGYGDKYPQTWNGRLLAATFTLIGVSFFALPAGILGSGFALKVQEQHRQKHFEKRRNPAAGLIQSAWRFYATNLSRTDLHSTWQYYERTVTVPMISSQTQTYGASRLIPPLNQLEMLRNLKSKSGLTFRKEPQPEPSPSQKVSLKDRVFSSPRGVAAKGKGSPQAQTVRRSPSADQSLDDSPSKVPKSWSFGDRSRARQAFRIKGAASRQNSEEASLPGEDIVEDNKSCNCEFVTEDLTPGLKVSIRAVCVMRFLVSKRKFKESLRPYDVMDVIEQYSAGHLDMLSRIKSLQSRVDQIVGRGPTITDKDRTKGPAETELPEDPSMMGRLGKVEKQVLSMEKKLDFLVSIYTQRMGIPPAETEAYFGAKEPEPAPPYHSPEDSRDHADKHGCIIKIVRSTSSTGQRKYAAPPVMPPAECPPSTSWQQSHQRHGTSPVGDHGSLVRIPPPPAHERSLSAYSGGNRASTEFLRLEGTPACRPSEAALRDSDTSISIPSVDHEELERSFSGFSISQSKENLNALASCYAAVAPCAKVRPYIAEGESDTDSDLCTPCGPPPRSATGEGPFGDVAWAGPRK
KCNQ2 block: KCNQ2 (rat) channel inhibition. AID 2156. B-score at 10 µM. CHO-K1 KCNQ2, FluxOR thallium flux, 20 min; stronger effect = lower value. 1.1% of 310,000 active. O88943;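 active = fluorescence ratio B-score at most minus 3 library SDs, with starting brightness B-score within 2 library SDs, cut at about -5.5 in these data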
* marks the source's active call; other numbers are inactive results; i = inactive; / = no result shown. The list is not random: actives were taken first. Their share in the collection is about 1.6%.

SMILES	KCNQ2 pot	KCNQ2 block
Cc1ccc(S(=O)(=O)N(CC(=O)Nc2cccnc2)c2ccccc2C)cc1	/	i
COC(=O)C(C)n1cnc2c(nnn2-c2cccc(OC)c2)c1=O (configuration not stated)	1.63	i
O=C(NCc1ccccc1)c1cccc(COc2ccc(Cl)cc2)c1	/	i
Cc1ccc2ncc(S(=O)(=O)c3ccccc3)c(N3CCCCC3C)c2c1 (configuration not stated)	-6.09	-6.09*
CN(c1ccccc1)S(=O)(=O)c1ccc2c(c1)oc(=O)n2C	0.4	i
CCN(CC(=O)Nc1ccc(NC(C)=O)cc1)C(=O)Cc1cccc2ccccc12	0.16	i
O=C(/C(=C/c1ccc(Cl)cc1)c1nc2ccccc2[nH]1)c1cccs1	-6.31	-6.31*
CCc1ccc2[nH]c(=O)c(C(c3nnnn3Cc3ccc(OC)cc3)N3CCOCC3)cc2c1 (configuration not stated)	/	i
C[C@@H](C(=O)NCCc1ccccc1)N1C(=O)N2CCc3c([nH]c4ccccc34)[C@@]2(C)C1=O	-9.14	-9.14*
CCOC(=O)c1c(NC(=O)c2ccco2)sc2c1CCCC2	0.59	i
CNC(=O)/C(=C\c1cccc(Oc2ccccc2)c1)NC(=O)c1ccccc1	/	i
COc1ccc(OC)c(/C=N/NC(=O)c2c(C)nc3ccc(C)cn23)c1	0.82	i
CCOc1ccc(CN(C)CC(=O)Nc2cccc3ccccc23)cc1OC	/	i
CCCCCc1cc(=O)oc2c(C(CCN(CC)CC)c3cc(OC)c(OC)c(OC)c3)c(OC)cc(OC)c12 (configuration not stated)	/	i
O=C(NC(=S)N1CCN(c2ccc(Cl)cc2[N+](=O)[O-])CC1)c1ccco1	/	i
CCOC1=C/C(=C/c2c(N)n3nc(-c4ccccc4)sc3nc2=O)C=CC1=O	-6.88	-6.88*
CCOC(=O)c1cc(CC)sc1NC(=O)Cc1ccccc1	-5.73	-5.73*
O=C(NC1=C(Nc2ccc(Cl)cc2)C(=O)c2ccccc2C1=O)c1ccccc1	/	i
Cc1ccc(OCC(=O)Nc2ccc3oc(=O)ccc3c2)c(C)c1	/	i
COc1ccc(OC)c(NC(=O)CC(NC(C)=O)c2ccccc2)c1 (configuration not stated)	/	i
O=C(NC1CCCCC1)C(c1cccs1)N(C(=O)Cc1c[nH]c2ccccc12)c1ccc(F)cc1 (configuration not stated)	-6.76	-6.76*
COc1cc2c(cc1OC)C(COc1ccc(C(C)C)cc1)NCC2 (configuration not stated)	/	i
COc1ccc(/C=C/C(=O)c2ccccc2)cc1COc1ccccc1F	-7.58	-7.58*
Cc1ccc2nc(N/N=C/c3ccccc3C#N)nc(-c3ccccc3)c2c1	-6.03	-6.03*
CCN(CC)S(=O)(=O)c1ccc(N2CCOCC2)c(NC(=O)c2cc3ccccc3oc2=O)c1	-5.54	-5.54*
SMILES	KCNQ2 pot	KCNQ2 block
CCN(c1ccccc1)S(=O)(=O)c1ccc2c(c1)N(C(C)=O)CCS2	/	i
CC1(C)Cc2cccc(OCC(=O)N3CCN(c4cccc(Cl)c4)CC3)c2O1	/	i
C[C@@H](C(=O)NCc1ccccn1)[C@H]1C[C@]1(C)[C@H](NC(=O)OCc1ccccc1)c1ccccc1	-6.68	-6.68*
COCCNc1c(-c2ccc(OC)cc2)nc2ccc(Cl)cn12	/	i
CC(NC(=O)Cc1cccs1)C(c1cccs1)N1CCN(c2ccccc2)CC1 (configuration not stated)	8.25*	i
COC(=O)c1cn(C(=O)c2cc(OC)cc(OC)c2)c2ccccc12	-6.34	-6.34*
COc1cc(N2N=C(c3ccccc3)CC2c2ccccc2)c(C=O)cc1C=O (configuration not stated)	/	i
O=C(OCc1cccc(C(F)(F)F)c1)c1cc(S(=O)(=O)N2CCOCC2)ccc1F	/	i
CC(=O)OC[C@H]1O[C@@H](n2ncc(=O)[nH]c2=O)[C@H](OC(C)=O)[C@@H]1OC(C)=O	0.09	i
O=C(CCC(=O)Nc1nnc(C2CCCCC2)s1)Nc1ccc(F)cc1	0.82	i
CN1CCN(c2ccc(Cl)cc2NC(=O)/C=C/c2ccc(F)cc2)CC1	-5.64	-5.64*
CCOc1ccc(NC(=O)CCN2C(=O)c3ccccc3C2=O)cc1	/	i
CCCCOC(=O)Cn1c(=O)c2c(nc(Br)n2Cc2ccccc2)n(C)c1=O	-7.46	-7.46*
CC(C)(C)n1nnnc1C(c1ccc(Cl)cc1)N(Cc1cccnc1)Cc1ccco1 (configuration not stated)	-6.18	-6.18*
Cc1cc(C)c(NC(=O)C2CCN(c3cnccn3)CC2)c(C)c1	0.69	i
O=C(N/N=C/c1ccc([N+](=O)[O-])cc1)c1cccnc1	/	i
O=C(c1ccc2ccccc2c1)N1CCCCC1	0.86	i
CC(NC1CCCC1)c1ccccc1 (configuration not stated)	0.98	i
CCC(O)c1nc2ccccc2n1CCc1ccccc1 (configuration not stated)	/	i
CN(CC(O)COc1ccccc1F)C1CCCCC1 (configuration not stated)	0.14	i

Bioassay records from PubChem.
